# Screening data: PubChem, The Scripps Research Institute Molecular Screening Center
# Only a selection was taken, and hits are over-represented in it overall.
# TTR transcr act: TTR transcription activators in neuroblastoma reporter cells, primary screen, cell-based, luminescence, SH-SY5Y, TTR promoter Gaussia luciferase. 100% = recombinant luciferase protein wells. activation, % at 16.7 µM. 1.3% of 92,000 active;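 active = activation above the mean of all tested compounds plus 3 SD, cut at about 9.5% in these data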;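 note: cells exposed to compounds for one day before reading; 0% = median of all test compound wells on the plate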
# HuH7 TTR inh: TTR promoter reporter inhibitors in hepatoma cells, counter-screen for TTR transcription activator project, cell-based, luminescence, HuH7 hepatoma; shares compounds with TTR transcr act; HuH7 TTR promoter-Gaussia luciferase reporter; 4% of 1,100 active; inhibition, % at 16.7 µM;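 active = average inhibition above the solvent-only control wells' mean plus 3 SD, cut at about 15% in these data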;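 note: 0% = cells with DMSO only and 100% = cells with inhibitor control FD; inhibitors lower well luminescence so higher value means more inhibition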
# TTR act confirm: TTR transcription activators, retest, confirmation, cell-based, luminescence, SH-SY5Y, triplicate. shares compounds with TTR transcr act. SHSY5Y TTR promoter Gaussia luciferase; 100% = purified Lucia enzyme wells, no cells. activation, % at 16.7 µM. 1,100 tested, under 10 active;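 active = mean activation above a set limit taken from the earlier primary screen, cut at about 11% in these data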;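 note: 0% = DMSO-treated cells and 100% = recombinant Lucia luciferase without cells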
# Starred values were filed as active, the others as inactive.
SMILES,TTR transcr act,others
Cn1c(O)c(/C=C2\N=c3ccccc3=C2CCNC(=S)NC2CC2)c(=O)n(C)c1=O,13*,HuH7 TTR inh=17*;TTR act confirm=0
COc1cccc(C(=O)C2CCCN(Cc3cnn(C(C)C)c3)C2)c1 (stereo unspecified),11*,HuH7 TTR inh=-16;TTR act confirm=2
CN(C)CC1CSCCC1(O)c1ccccc1Cl (stereo unspecified),2,
CNC1(c2ccccc2Cl)CCCCC1=O (stereo unspecified),16*,HuH7 TTR inh=-3;TTR act confirm=-1
CCN1CCN(c2nc([N+](=O)[O-])nn2C)CC1,14*,HuH7 TTR inh=-4;TTR act confirm=0
Clc1ccc([C@H]2CC3CCC2N3)cn1 (stereo partly specified),-2,
CC[C@H](C)[C@@H]1OC(=O)[C@H](C(C)C)N(C)C(=O)[C@H](C(C)C)NC(=O)[C@@H](C)[C@@H](CCCC#CBr)OC(=O)[C@H](C(C)C)N(C)C(=O)C2CCCN2C1=O (stereo partly specified),-4,
Cn1c(O)c(/C=C2\C=Nc3ccccc32)c(=O)n(C)c1=O,0,
CCC(NC(=O)OCc1ccccc1)P(=O)(Oc1ccccc1)Oc1ccccc1 (stereo unspecified),0,
CN1CCN(c2nc([N+](=O)[O-])nn2C)CC1,1,
O=c1[nH]c(=S)n(-c2ccc(Cl)cc2)c(O)c1C=Nc1ccc(N2CCOCC2)cc1,-2,
CC(C)(C)C(=O)N1Cc2cc(N3CCOCC3)ccc2-n2nncc2C1,-1,
CC(C)(C)OC(=O)NCCCCC(N)[P+](=O)O (stereo unspecified),7,
CC(C)C(CN1CCC(C)(c2cccc(O)c2)[C@@H](C)C1)NC(=O)C1Cc2ccc(O)cc2CN1 (stereo partly specified),1,
COc1ccccc1-n1c(O)c(/C=N/NC(=S)Nc2ccccc2)c(=O)[nH]c1=S,14*,HuH7 TTR inh=-12;TTR act confirm=0
Cc1ccc(CC(=O)N2CCN(Cc3ccccc3)CC2)cc1,-1,
O=C(NC(Cc1ccccc1)P(=O)(O)Oc1ccccc1)OCc1ccccc1 (stereo unspecified),-1,
Brc1ccc2c(c1)CN(CC1CCCCC1)Cc1cnnn1-2,27*,HuH7 TTR inh=-8;TTR act confirm=0
CN1C(=O)[C@@]23C[C@]4(c5c[nH]c6ccccc56)c5ccccc5N(S(=O)(=O)c5ccccc5)[C@@H]4N2C(=O)[C@@H]1SS3,-3,
O=C(O)c1cc2ccccc2n1C1CCN(Cc2ccccc2)CC1,6,
O=S(=O)(c1ccc(Cl)cc1)N1Cc2cc(Br)ccc2-n2nncc2C1,0,
Brc1csc(N2CCNCC2)n1,0,
O=P(Oc1ccccc1)(N1CCOCC1)N1CCOCC1,-1,
S=P(c1ccccc1)(c1ccccc1)c1cnc2ccccn12,0,
COc1ccc2c3c([nH]c2c1)[C@H](C=C(C)C)N1C(=O)[C@@H]2CCCN2C(=O)[C@@H]1C3,0,
SMILES,TTR transcr act,others
COC(=O)C(Cc1ccc(N(CCCl)CCCl)cc1)N=Cc1ccccc1O (stereo unspecified),1,
O=P(/C(=N/O)N1CCOCC1)(N1CCOCC1)N1CCOCC1,12*,HuH7 TTR inh=-10;TTR act confirm=-1
O=[N+]([O-])/C=C1/NCCN1Cc1ccc(Cl)nc1,0,
CCn1c(O)c(/C=N/N2CCOCC2)c(=O)n(CC)c1=S,1,
O=C(Cc1ccccc1)N1CCN(CCCc2ccccc2)CC1,0,
Cc1nn(C)c(C)c1P(=S)(c1c(C)nn(C)c1C)N(C)C,9.9*,HuH7 TTR inh=-4;TTR act confirm=-1
Cc1cc(=O)[nH]c(CCl)n1,0,
CC(=O)C1CCC2C3CCC4CC(O)CCC4(C)C3C(O)CC12C (stereo unspecified),-1,
Cc1cnc(-n2c(=S)[nH]c3ccccc3c2=O)s1,1,
CO[C@H]([C@H](C)/C=C/N(C)C=O)[C@@H](C)C(=O)CC[C@H](C)[C@H](O)[C@H](C)[C@H]1OC(=O)/C=C/C(C)=C/[C@H](O)[C@H](OC)C[C@@H]2C=CC[C@@H](C[C@H](OC)[C@@H](CO)[C@@H](OC)C[C@@H](OC)[C@@H]1C)O2,7,
NC(Cc1ccccc1)[P+](=O)O (stereo unspecified),6,
COc1ccc(CN2Cc3cc(-c4ccc(OC)cc4)ccc3-n3nncc3C2)cc1,-2,
COc1cccc(C(=O)C2CCCN(Cc3ccc(F)cc3)C2)c1 (stereo unspecified),2,
CCn1c(O)c(/C=N/NC(=O)c2ccccc2)c(=O)[nH]c1=S,8,
COc1cccc(C(=O)C2CCCN(Cc3cccc(C)n3)C2)c1 (stereo unspecified),3,
O=CC(Cl)P(=O)(N1CCOCC1)N1CCOCC1 (stereo unspecified),1,
CC(=O)C1CCC2C3CC(O)C4CC(O)CCC4(C)C3CCC12C (stereo unspecified),-2,
